Bioassay records as filed in PubChem BioAssay.
This is a sample that favours compounds with a hit; in the whole collection about 3.8% have one here.
HepG2 tox – kills HepG2 cells in TGF-b inhibitor counter-screen; HepG2 CAGA-GFP viability, ATP luminescence, 18 h; Potency, µM (titrated, usually from 46.1 µM), hits mostly cytotoxic; actives 0.76% (n = 410,000)
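CellTiter-Glo luminescence gave cytotoxicity after 18 hours at 37 degrees C. The cells were HepG2 CAGA-GFP in 1% FBS DMEM, stimulated with 500 pg/mL TGF-beta after compound addition. %Activity was normalised to no-cell wells (complete cell-killing) and DMSO (no toxicity), and curves were fitted and classified.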
S2 tox – cell viability loss in ATXN counter-screen | S2 cells (HEK-293 line with an ATXN2-luciferase reporter) viability, CellTiter-Fluor protease fluorescence, 24 h | Potency, µM (doses to about 56.7 µM), hits mostly cytotoxic | actives 0.49% (n = 400,000) | AID 651635; also: nearly all actives have a fitted effect of over 40% in size
TGFb inhibitor – inhibitors of TGF-b signaling | HepG2 CAGA-GFP TGF-b/SMAD3 reporter, GFP fluorescence, 18 h; TGF-beta stimulated, 500 pg/mL final | Potency, µM (series often up to 46.1 µM), actives largely listed as inhibitors | actives 1.2% (n = 410,000); also: nearly all actives have a fitted effect of over 65% in size
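Inhibition of TGF-beta-driven CAGA-GFP reporter expression in HEPG2 cells is measured by cellular GFP fluorescence after 18 h stimulation with 500 pg/mL recombinant TGF-beta in 1% FBS medium at 37 degrees C.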
HT1080 IDH1KD tx – toxicity to HT-1080 IDH1 knockdown cells (counter line). actives 2% (n = 360,000). AID 686971. Potency, µM (titrated, usually from 46.1 µM), actives largely listed as cytotoxic. HT-1080 IDH1 knockdown viability, ATP luminescence, 48 h
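CellTiter-Glo luminescence after 48 h compound exposure at 37 degrees C of IDH1-knockdown HT-1080 cells in 5% FBS RPMI. %Activity scaled between DMSO wells and cell-free media wells, with curves fitted and assigned curve classes.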
HT1080NT lethal – kills 2HG-producing HT-1080-NT fibrosarcoma cells | actives 1.6% (n = 360,000) | HT-1080-NT fibrosarcoma viability, CellTiter-Glo ATP luminescence, 48 h | Potency, µM (highest dose often 46.1 µM), actives largely listed as cytotoxic;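 also: NT is the 2HG producing partner of a matched IDH1 knockdown line; nearly all actives have a fitted effect of over 55% in size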
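Toxicity toward the 2HG-producing NT line was scored as %Activity, normalised to DMSO and no-cell wells, from CellTiter-Glo luminescence after 48 hours' treatment.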
ATXN2 expr inh – inhibitors of ATXN2 expression; actives 0.72% (n = 360,000); HEK-293 ATXN2-luciferase reporter, luminescence, 24 h; Potency, µM (series often up to 57 µM), actives largely listed as inhibitors; also: nearly all actives have a fitted effect of over 55% in size
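ATXN2-luciferase reporter cells (luciferase flanked by upstream and downstream ATXN2 gene portions) were treated 24 h at 37 °C with compounds at up to 57 uM. SteadyGlo luminescence gave expression; GF-AFC fluorescence gave viability.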
Each line names hits and unclear results; the compound was inactive in the other large screens. Calls follow the shape of the dose curve; as a rule, active = well fitted curve in the direction sought with a large enough effect; inconclusive = small, poorly fitted or top-dose-only effect, or another doubt; inactive = no such curve, though single readings can be large; an effect the other way counts as inactive or inconclusive.

Cc1cc2c(cc1NC(=O)c1ccccc1C)n(C)c(=O)c(=O)n2C	TGFb inhibitor inconclusive (no result: HT1080 IDH1KD tx, HT1080NT lethal)
Cc1ccc(C)c(Nc2nn3c(=O)c4ccc(C(=O)NCc5cccs5)cc4nc3s2)c1	HepG2 tox 6.3µM, TGFb inhibitor 5µM (no result: S2 tox, HT1080 IDH1KD tx, HT1080NT lethal, ATXN2 expr inh)
COCCCNC(=O)c1ccc(Cn2c(=O)c3ccccc3n(Cc3ccccc3C)c2=O)cc1	S2 tox inconclusive, HT1080 IDH1KD tx 16µM, HT1080NT lethal inconclusive
O=c1[nH]c2ccccc2c(O)c1O	HT1080 IDH1KD tx inconclusive, HT1080NT lethal 18µM
Cc1oc(-c2ccc(C(=O)N(C)Cc3ccccc3)cc2)nc1CN1CCc2ccccc21	S2 tox inconclusive, TGFb inhibitor inconclusive (no result: HT1080 IDH1KD tx, HT1080NT lethal)
COc1ccc(OCCn2c(CCNC(=O)C3CCCCC3)nc3ccccc32)cc1	none (no result: S2 tox, HT1080 IDH1KD tx, HT1080NT lethal, ATXN2 expr inh)
Cc1cc(NC(=O)CS(=O)(=O)c2cn(Cc3ccccc3Cl)c3ccccc23)no1	TGFb inhibitor inconclusive, HT1080 IDH1KD tx inconclusive, HT1080NT lethal inconclusive
c1cc2c(cc1C1CCCCC1)c1c3n2CCN=C3CCC1	TGFb inhibitor inconclusive, HT1080 IDH1KD tx inconclusive, HT1080NT lethal 20.6µM
OC[C@H]1O[C@@H](c2nc3ccc(-c4nc(-c5ccc(Br)cc5)no4)cc3[nH]2)C[C@@H]1O	S2 tox inconclusive, HT1080 IDH1KD tx 18µM, HT1080NT lethal 18µM
CC1=NN(c2ccccc2)C(=O)/C1=C/C=C/C=C/N(C)C	S2 tox 14µM, HT1080 IDH1KD tx inconclusive, ATXN2 expr inh inconclusive
C[C@H](CO)N1C[C@H](C)[C@@H](CN(C)Cc2ccc(C(=O)Nc3ccccc3N)cc2)Oc2c(NC(=O)C3CCCCC3)cccc2C1=O	S2 tox 20µM, ATXN2 expr inh inconclusive
O=c1oc2ccccc2c(O)c1/C=C1\C=Nc2ccccc21	HT1080 IDH1KD tx 26µM, HT1080NT lethal inconclusive
COc1ccc2c(c1)C(C)=CC(C)(C)N2S(=O)(=O)c1ccc(NC(C)=O)cc1	TGFb inhibitor inconclusive, HT1080 IDH1KD tx inconclusive, HT1080NT lethal inconclusive
COc1ccc(-c2nc3ccccc3o2)cc1NC(=O)c1ccc(N2CCC(C)CC2)c([N+](=O)[O-])c1	none (no result: S2 tox, HT1080 IDH1KD tx, HT1080NT lethal, ATXN2 expr inh)
O=C(Nc1ccc(Oc2ccccc2)cc1)c1csc([C@@H]2O[C@H](CO)[C@@H](O)[C@H]2O)n1	S2 tox inconclusive, HT1080 IDH1KD tx 7.3µM, HT1080NT lethal inconclusive
COc1cccc(C(C)(O)c2nc(/C=C/c3ccccc3)cs2)c1 (stereo not drawn)	TGFb inhibitor 14µM
CCOC(=O)N/N=C/c1cn(CCCOc2ccccc2)c2ccccc12	none
CCC(CC)C(=O)Nc1cc(-c2nc3cccnc3s2)ccc1C	none (no result: HT1080 IDH1KD tx, HT1080NT lethal)
CCCCCC(O)(c1ccccc1)C(CN1CCOCC1)c1ccccc1 (stereo not drawn)	TGFb inhibitor inconclusive
CCCCCCCCCCOC(=O)Cn1c(COc2ccccc2OC)[n+](C)c2ccccc21	S2 tox inconclusive, TGFb inhibitor inconclusive, HT1080 IDH1KD tx 21µM, HT1080NT lethal 15µM, ATXN2 expr inh inconclusive
COc1cc2nc(CC(O)c3nc4cc(OC)c(OC)cc4[nH]3)[nH]c2cc1OC (stereo not drawn)	none (no result: S2 tox, HT1080 IDH1KD tx, HT1080NT lethal, ATXN2 expr inh)
Cn1ncc2c(Nc3cccc(Cl)c3)nc(Nc3cccc(Cl)c3)nc21	HepG2 tox 22.4µM, TGFb inhibitor inconclusive, HT1080 IDH1KD tx 20.6µM, HT1080NT lethal 14.6µM, ATXN2 expr inh inconclusive
COc1ccc(CCNc2oc(COc3ccccc3F)nc2C#N)cc1OC	HT1080 IDH1KD tx inconclusive
COc1cccc(C(C)(O)c2nc(-c3csc4ccccc34)cs2)c1 (stereo not drawn)	TGFb inhibitor 18µM, HT1080 IDH1KD tx inconclusive, HT1080NT lethal 21µM
CN(C)c1ccc(/C=C/c2ccnc3ccccc23)cc1C=O	TGFb inhibitor inconclusive (no result: S2 tox, HT1080 IDH1KD tx, HT1080NT lethal, ATXN2 expr inh)
CCc1ccc(-n2nc3cc(C)c(NC(=O)c4cc(Cl)ccc4OC)cc3n2)cc1	none (no result: HT1080 IDH1KD tx, HT1080NT lethal)
